For some assays here: Entries with a potency or affinity are not part of this list.

We go through eleven compounds from ChEMBL document CHEMBL3988442, “University of Dundee, Small-Polar-MMV Screening Library” (2021).

Set-up in all cases: scale not given: direction of the effect not stated beside the values
In assay [1] the target is Protein translocase subunit SecA (Escherichia coli (strain K12)) (UniProt P10408). Kind of assay: Assay to Identify E. coli SecA ATPase Inhibitors. It is filed as functional. The conditions noted are these: 30 µM.
Protein translocase subunit SecA (Escherichia coli (strain K12)), sequence (P10408 whole entry): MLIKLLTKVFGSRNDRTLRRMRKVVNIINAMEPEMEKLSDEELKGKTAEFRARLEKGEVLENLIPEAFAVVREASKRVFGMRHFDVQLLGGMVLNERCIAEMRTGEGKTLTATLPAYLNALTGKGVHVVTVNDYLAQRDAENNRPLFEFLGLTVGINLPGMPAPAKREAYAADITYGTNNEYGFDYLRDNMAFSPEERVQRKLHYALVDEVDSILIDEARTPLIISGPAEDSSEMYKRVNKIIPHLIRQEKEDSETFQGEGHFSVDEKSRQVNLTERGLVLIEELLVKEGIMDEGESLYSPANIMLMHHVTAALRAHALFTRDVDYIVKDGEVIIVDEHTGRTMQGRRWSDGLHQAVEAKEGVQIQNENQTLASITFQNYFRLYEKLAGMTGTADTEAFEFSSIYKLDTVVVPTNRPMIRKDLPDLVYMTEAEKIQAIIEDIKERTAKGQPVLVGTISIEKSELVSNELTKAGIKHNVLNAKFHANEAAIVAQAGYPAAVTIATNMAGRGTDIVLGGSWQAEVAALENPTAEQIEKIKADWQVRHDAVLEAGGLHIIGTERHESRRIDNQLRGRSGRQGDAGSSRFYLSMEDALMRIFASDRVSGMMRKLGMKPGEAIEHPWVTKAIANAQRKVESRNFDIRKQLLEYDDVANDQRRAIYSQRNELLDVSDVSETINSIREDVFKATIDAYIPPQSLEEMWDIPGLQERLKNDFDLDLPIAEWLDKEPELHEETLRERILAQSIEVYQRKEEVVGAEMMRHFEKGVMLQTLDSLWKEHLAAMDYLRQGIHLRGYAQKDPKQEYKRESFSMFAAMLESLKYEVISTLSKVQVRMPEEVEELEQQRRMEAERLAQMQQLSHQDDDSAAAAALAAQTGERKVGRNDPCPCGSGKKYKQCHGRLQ
For assay [2], the target named is T1, Ubiquitin-activating enzyme e1, putative (Leishmania donovani (strain BPK282A1)) (UniProt E9BSI1).
T1 sequence (whole entry): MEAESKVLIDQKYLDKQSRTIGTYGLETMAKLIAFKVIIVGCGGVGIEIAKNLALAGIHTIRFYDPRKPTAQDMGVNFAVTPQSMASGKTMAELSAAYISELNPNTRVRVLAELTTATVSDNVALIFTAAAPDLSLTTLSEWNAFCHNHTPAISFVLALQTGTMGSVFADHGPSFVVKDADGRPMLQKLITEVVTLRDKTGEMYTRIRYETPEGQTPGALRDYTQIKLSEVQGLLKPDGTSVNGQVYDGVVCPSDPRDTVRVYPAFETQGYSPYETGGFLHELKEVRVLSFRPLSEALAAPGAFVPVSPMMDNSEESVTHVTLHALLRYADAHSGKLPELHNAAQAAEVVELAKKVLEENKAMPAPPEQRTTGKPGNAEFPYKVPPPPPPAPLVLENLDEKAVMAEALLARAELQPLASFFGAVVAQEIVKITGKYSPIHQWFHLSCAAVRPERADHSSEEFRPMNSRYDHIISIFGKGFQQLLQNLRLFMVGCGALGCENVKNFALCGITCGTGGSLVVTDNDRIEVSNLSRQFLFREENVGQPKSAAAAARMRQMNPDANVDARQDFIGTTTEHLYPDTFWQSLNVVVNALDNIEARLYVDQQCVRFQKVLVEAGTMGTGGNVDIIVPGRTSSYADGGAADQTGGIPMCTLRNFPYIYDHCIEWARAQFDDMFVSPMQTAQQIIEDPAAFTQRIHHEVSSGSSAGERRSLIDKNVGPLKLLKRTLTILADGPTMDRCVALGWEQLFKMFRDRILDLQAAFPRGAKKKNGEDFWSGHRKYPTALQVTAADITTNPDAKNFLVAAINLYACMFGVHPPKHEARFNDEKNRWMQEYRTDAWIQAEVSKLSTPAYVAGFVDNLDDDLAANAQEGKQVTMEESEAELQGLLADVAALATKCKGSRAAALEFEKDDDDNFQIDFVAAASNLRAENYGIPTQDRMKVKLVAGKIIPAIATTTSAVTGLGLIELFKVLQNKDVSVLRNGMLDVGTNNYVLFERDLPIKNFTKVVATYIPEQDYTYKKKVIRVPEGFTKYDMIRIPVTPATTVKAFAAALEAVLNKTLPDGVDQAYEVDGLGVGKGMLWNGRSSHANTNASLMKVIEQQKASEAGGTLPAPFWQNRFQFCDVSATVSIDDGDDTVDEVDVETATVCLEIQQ
The experiment in a line: Leishmania donovani Ubiquitin Activating Enzyme (LdE1). It is filed as functional. The conditions noted are these: 30 µM.

Assay [3] has as its target Sialic acid-binding Ig-like lectin 9 (Homo sapiens) (UniProt Q9Y336). Kind of assay: Hs-Siglec9 ALPHAscreen SOP 20170721. The conditions noted are these: 10 µM.
A further assay relates to Trypanosoma cruzi. Kind of assay: Trypanosoma cruzi phosphomannomutase and mannose-1-phosphate guanylyltransferase assay. It is filed as functional. The conditions noted are these: 10 µM.
In assay [4] the target is T2, Arginase-2, mitochondrial (Homo sapiens) (UniProt P78540).
T2 sequence (whole entry): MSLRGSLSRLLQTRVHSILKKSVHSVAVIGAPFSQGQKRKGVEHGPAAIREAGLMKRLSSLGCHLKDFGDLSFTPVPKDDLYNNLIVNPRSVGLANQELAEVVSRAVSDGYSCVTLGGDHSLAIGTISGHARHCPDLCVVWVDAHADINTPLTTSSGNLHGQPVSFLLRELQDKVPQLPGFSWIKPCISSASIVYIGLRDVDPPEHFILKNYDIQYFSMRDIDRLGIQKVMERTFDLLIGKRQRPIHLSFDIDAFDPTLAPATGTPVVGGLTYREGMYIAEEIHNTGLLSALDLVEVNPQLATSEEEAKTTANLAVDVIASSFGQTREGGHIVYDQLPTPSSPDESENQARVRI
The experiment in a line: in vitro enzyme assay to detect the production of urea directly proportional to the activity of Arginase II. Also: in the data most compounds retested in dose-response had high values. The conditions noted are these: 33.3 µM. It is filed as functional.

The target of assay [5] is T3, Proteasome subunit beta (Trypanosoma cruzi) (UniProt O96673).
T3 sequence (whole entry): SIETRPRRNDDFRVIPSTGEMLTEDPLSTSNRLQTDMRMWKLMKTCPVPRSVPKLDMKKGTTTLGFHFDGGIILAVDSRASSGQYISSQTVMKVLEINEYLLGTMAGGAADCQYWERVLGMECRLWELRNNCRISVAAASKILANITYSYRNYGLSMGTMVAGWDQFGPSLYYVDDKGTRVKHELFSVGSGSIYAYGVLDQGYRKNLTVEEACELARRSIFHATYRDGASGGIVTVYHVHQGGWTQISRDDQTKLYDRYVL
Kind of assay: Trypanosoma cruzi proteasome chymotrypsin-like activity (TcProtChymo) assay. Also: in the data most compounds retested in dose-response had high values. Format: functional. The conditions noted are these: 9.37 µM.

The species entered for another assay is Homo sapiens. Kind of assay: To identify inhibition of the IFN signalling (Jak-Stat) pathway via expression of an eGFP reporter gene under the control of an IFN-stimulated response element (ISRE) containing MxA promoter. It is filed as functional. The conditions noted are these: 30 µM. For orientation: In a reporter assay the amount or activity of a reporter protein is the signal.

For assay [6], the target named is T4, Tyrosyl-tRNA synthetase, putative (Trypanosoma cruzi (strain CL Brener)) (UniProt Q4DSP6).
T4 sequence (whole entry): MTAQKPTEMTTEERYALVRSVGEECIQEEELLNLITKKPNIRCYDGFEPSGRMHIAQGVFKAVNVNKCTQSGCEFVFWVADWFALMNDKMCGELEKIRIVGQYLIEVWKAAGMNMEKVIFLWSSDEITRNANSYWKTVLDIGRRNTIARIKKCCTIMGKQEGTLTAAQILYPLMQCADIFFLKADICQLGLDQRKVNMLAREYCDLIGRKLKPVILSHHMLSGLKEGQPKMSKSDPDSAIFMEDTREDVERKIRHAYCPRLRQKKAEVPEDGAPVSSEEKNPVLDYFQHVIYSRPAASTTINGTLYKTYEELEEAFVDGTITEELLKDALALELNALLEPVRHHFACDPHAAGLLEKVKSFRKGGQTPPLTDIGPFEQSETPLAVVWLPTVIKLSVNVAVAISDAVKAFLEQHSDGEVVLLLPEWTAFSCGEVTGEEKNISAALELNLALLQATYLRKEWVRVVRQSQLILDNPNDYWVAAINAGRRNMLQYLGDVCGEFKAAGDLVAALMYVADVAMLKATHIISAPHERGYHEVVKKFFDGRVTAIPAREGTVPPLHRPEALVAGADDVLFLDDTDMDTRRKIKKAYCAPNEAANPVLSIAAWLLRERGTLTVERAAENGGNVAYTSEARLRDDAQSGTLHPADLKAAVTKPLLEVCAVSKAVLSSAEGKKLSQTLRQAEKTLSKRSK
The experiment in a line: Trypanosoma cruzi tyrosyl tRNA synthetase (TcYRS) _High Tyrosine SOP. Also: in the data most compounds retested in dose-response had high values. Format: functional. The conditions noted are these: 30 µM.

For assay [7], the target named is T4, Tyrosyl-tRNA synthetase, putative (Trypanosoma cruzi (strain CL Brener)). Kind of assay: Trypanosoma cruzi tyrosyl tRNA synthetase (TcYRS) SOP. The conditions noted are these: 30 µM. Format: functional.
The target in assay [8] is Chromo domain-containing protein 1 (Saccharomyces cerevisiae (strain ATCC 204508 / S288c) (Baker's yeast)) (UniProt P32657). The experiment in a line: ScCHD-1 Enzyme Inhibition Assay. Also: in the data most compounds retested in dose-response had high values. Format: functional. The conditions noted are these: 30 µM.
Chromo domain-containing protein 1 (Saccharomyces cerevisiae (strain ATCC 204508 / S288c) (Baker's yeast)), sequence (P32657 whole entry, the tested form may be a part): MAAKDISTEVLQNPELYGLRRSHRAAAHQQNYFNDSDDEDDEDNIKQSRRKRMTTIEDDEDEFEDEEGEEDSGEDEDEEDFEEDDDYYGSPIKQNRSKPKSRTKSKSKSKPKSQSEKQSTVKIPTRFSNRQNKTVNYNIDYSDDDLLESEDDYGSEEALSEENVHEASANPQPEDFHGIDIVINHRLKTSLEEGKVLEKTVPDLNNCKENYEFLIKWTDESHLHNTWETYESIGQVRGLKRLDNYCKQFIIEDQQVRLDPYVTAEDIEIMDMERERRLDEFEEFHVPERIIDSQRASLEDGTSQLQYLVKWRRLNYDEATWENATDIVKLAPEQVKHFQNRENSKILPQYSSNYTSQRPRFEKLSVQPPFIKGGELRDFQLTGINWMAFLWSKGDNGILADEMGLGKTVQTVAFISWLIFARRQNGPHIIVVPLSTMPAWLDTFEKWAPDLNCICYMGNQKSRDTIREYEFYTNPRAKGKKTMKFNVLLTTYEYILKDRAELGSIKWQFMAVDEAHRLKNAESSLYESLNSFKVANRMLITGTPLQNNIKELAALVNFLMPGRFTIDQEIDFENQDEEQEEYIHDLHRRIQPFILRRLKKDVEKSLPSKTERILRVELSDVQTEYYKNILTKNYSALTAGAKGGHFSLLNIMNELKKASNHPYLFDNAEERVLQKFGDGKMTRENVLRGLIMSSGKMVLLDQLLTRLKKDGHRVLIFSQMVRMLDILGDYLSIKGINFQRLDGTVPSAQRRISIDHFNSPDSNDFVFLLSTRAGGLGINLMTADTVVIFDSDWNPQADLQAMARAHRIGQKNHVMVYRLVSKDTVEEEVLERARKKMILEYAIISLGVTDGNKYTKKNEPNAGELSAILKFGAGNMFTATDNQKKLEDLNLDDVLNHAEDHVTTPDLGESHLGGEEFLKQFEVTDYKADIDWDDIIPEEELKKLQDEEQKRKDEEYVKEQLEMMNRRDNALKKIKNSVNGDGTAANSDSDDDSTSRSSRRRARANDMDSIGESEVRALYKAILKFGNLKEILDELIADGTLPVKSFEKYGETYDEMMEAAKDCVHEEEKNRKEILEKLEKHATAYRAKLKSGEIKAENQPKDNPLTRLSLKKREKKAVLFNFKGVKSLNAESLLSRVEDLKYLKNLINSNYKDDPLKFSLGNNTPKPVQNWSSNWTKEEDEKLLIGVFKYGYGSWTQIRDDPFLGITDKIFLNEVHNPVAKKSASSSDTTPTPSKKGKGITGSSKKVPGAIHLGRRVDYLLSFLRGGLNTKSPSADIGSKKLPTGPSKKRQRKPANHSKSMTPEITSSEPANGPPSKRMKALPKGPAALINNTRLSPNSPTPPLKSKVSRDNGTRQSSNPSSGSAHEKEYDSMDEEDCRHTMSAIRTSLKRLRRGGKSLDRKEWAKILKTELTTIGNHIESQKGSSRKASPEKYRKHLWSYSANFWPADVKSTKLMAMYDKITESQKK

Sialic acid-binding Ig-like lectin 9 (Homo sapiens), sequence (Q9Y336 whole entry): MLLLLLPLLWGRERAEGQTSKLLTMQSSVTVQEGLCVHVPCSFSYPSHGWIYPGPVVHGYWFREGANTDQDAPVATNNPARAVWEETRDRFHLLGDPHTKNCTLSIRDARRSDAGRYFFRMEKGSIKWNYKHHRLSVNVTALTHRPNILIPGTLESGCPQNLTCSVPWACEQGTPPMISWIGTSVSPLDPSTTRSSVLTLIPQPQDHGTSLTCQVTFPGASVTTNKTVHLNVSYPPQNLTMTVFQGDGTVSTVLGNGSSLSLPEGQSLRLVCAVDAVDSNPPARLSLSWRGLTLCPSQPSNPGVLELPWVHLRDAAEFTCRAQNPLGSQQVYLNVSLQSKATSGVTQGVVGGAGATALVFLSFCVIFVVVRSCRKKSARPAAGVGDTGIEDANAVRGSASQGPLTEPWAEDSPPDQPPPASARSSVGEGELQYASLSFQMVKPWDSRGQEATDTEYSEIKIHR

`Cc1ccc(Oc2ccc(NC(=O)NCC3CCOC3)cn2)cc1C` (stereo not given): the Percent Effect in assay [1] was -2.89%; in [2], 10.3%; in assay [3], -3.96%; in the assay on Trypanosoma cruzi, 7.98%; in assay [4], 6.97%; in assay [5], 8.79%. The Percent Effect is -3.33% in the assay filed under Homo sapiens, 4.31% in [6], 20.5% in assay [7] and -8.82% in assay [8].

For `Cc1cc(OCC(=O)N2CCCC(c3noc(C)n3)C2)no1` (stereo not given), the Percent Effect in [1] is 2.24%; in assay [2], 13.3%; in assay [3], -8.66%; in the assay with Trypanosoma cruzi, -4.62%; in assay [4] it was 4.88%; in assay [5], 19.8%. The Percent Effect in the assay listed under Homo sapiens is 17.5%; in assay [6] it was -0.526%; in [7], 2.56%; in assay [8], -9.02%.

With `c1cnnc(N2CCCC2CNCc2nc(C3CC3)no2)c1` (stereo not given), the Percent Effect was -0.891% in assay [1]; -7.69% in assay [2]; 1.93% in [3]; 12.1% in the assay on Trypanosoma cruzi; 1.64% in [4]; 1.11% in assay [5]. Besides, the Percent Effect was -18.5% in the assay filed under Homo sapiens, 6.22% in [6], 6.02% in [7] and 8.01% in [8].

For `Cc1nc(C(=O)N2CCC(Cc3cnc4[nH]ccc4c3)C2)co1` (stereo not given), the Percent Effect was -3.17% in [1]; 6.67% in assay [2]; -5.86% in [3]; -1.97% in the assay with Trypanosoma cruzi; -4.87% in assay [4]; 10.5% in [5]. The Percent Effect in the assay listed under Homo sapiens is 26.2%; in assay [6] it was -2.12%; in [7], -2.5%; in [8], -18.2%.

Take `Cc1cnn(CC2CN(CC(=O)N(C)Cc3cccs3)CCO2)c1` (stereo not given): the Percent Effect was -1.07% in assay [1]; 5.33% in assay [2]; -0.649% in assay [3]; -5.82% in the assay with Trypanosoma cruzi; 9.31% in assay [4]; 13.8% in assay [5]. Further, the Percent Effect is 11.2% in the assay filed under Homo sapiens, 2.63% in assay [6], 2.56% in assay [7] and -11.2% in assay [8].

With `O=C(NCC1CCOC1)Nc1ccc(OCC(F)(F)F)nc1` (stereo not given), the Percent Effect was 0.633% in assay [1]; 7.69% in assay [2]; 2.59% in assay [3]; -1.97% in the assay with Trypanosoma cruzi; 8.2% in assay [4]; 7.76% in [5]. For the same compound, the Percent Effect in the assay filed under Homo sapiens is 17.4%; in assay [6], 2.39%; in [7], 8.43%; in assay [8], -2.87%.

Consider `N#Cc1ccccc1C(=O)N1C[C@H](CO)C[C@H](CN2CCCC2)C1`, for which the Percent Effect is -4.41% in assay [1]; -54% in assay [2]; 7.55% in assay [3]; 6.69% in the assay on Trypanosoma cruzi; 16.4% in assay [4]; 5.65% in [5]. Besides, the Percent Effect in the assay listed under Homo sapiens was -3.94%; in assay [6], 2.66%; in [7], 9.76%; in assay [8], -1.92%.

For `NC(=O)C1CCC(NC(=O)COc2ccc(Cl)c(Cl)c2)CC1` (stereo not given), the Percent Effect in assay [1] is -4.03%; in assay [2] it was 10.4%; in assay [3], 8.56%; in the assay on Trypanosoma cruzi, 6.16%; in assay [4], -5.94%; in assay [5], 9.12%. Moreover, the Percent Effect in the assay filed under Homo sapiens was 8.8%; in [6], 5.88%; in assay [7] it was 23.5%; in assay [8], -8.52%.

For `Cn1cc(CN2CCCC3(CCCN3S(C)(=O)=O)C2)cn1` (stereo not given), the Percent Effect in assay [1] was -3.74%; in assay [2], 9.09%; in assay [3], -4.49%; in the assay with Trypanosoma cruzi, -4.77%; in assay [4], 2.02%; in assay [5], 12.3%. For the same compound, the Percent Effect in the assay filed under Homo sapiens was -3.8%; in assay [6], 5.79%; in assay [7] it was 10.3%; in [8], 1.97%.

Consider `CCc1ncc(C(=O)N2CCOCC2c2c(C)n[nH]c2C)s1` (stereo not given), for which the Percent Effect is -0.434% in [1]; 10.3% in [2]; -1.82% in assay [3]; 7.23% in the assay with Trypanosoma cruzi; 0.41% in [4]; 1.11% in assay [5]. Besides, the Percent Effect in the assay filed under Homo sapiens is -6.48%; in [6], -0.478%; in assay [7] it was 8.43%; in assay [8], -1.09%.

As to `COC(=O)C1CCN(C(=O)c2ccc(C)c(NS(C)(=O)=O)c2)CC1`, the Percent Effect in assay [1] was -9.4%; in assay [2], -5.41%; in [3], -2.25%; with Trypanosoma cruzi, -3.2%; in assay [4], -3.85%; in assay [5] it was 8.9%. For the same compound, the Percent Effect is -0.867% in the assay filed under Homo sapiens, 1.6% in [6], 2.44% in [7] and 5.38% in [8].
